# Where two headings read alike, the source gives them in different places.
# Tests used:
# Set-up in all cases: species or system human, MV4-11 + K-562 + COLO205 + SK-N-BE2 + OVCAR-8
# [1] = tested on: GAK; details: read-out: apparent Kd, n = 1
# [2] = tested on: STK10; details: read-out: apparent Kd; compound concentrations: 100 nM and 1000 nM (sheet 'Samples'), CATDS: 0.42195435963049299; n = 1
# [3] = tested on: GSK3A; details: read-out: apparent Kd, n = 1
# [4] = tested on: FLT3; details: read-out: apparent Kd, n = 1
# [5] = tested on: GSK3B; details: read-out: apparent Kd; compound concentrations: 100 nM and 1000 nM (sheet 'Samples'), CATDS: 0.16764618066406201; n = 1
# [6] = tested on: MAP2K2; details: read-out: apparent Kd; compound concentrations:100 nM and 1000 nM (sheet 'Samples'); n = 1
# [7] = tested on: RIOK2; details: read-out: apparent Kd; compound concentrations:100 nM and 1000 nM (sheet 'Samples'); n = 1
# [8] = tested on: TGFBR2; details: read-out: apparent Kd; compound concentrations:100 nM and 1000 nM (sheet 'Samples'); n = 1
# [9] = tested on: GRK6; details: read-out: apparent Kd; compound concentrations: 100 nM and 1000 nM (sheet 'Samples'), CATDS: 0.114980307902388; n = 1
# [10] = tested on: HSP90B1; details: read-out: apparent Kd; compound concentrations: 100 nM and 1000 nM (sheet 'Samples'), CATDS: 0.138909392239214; n = 1
# [11] = tested on: MAP2K1; details: read-out: apparent Kd; compound concentrations: 100 nM and 1000 nM (sheet 'Samples'), CATDS: 0.11714915098763; n = 1
# [12] = tested on: MAPK10; details: read-out: apparent Kd; compound concentrations: 100 nM and 1000 nM (sheet 'Samples'), CATDS: 0.46372584389591998; n = 1
# [13] = tested on: MAPK8; details: read-out: apparent Kd; compound concentrations: 100 nM and 1000 nM (sheet 'Samples'), CATDS: 0.17853758786403801; n = 1
# [14] = tested on: MAPK9; details: read-out: apparent Kd; compound concentrations: 100 nM and 1000 nM (sheet 'Samples'), CATDS: 0.26244745216645099; n = 1
# [15] = tested on: TTK; details: read-out: apparent Kd, compound concentrations: 100 nM and 1000 nM (sheet 'Samples'), n = 1
# [16] = tested on: TTN; details: read-out: apparent Kd, compound concentrations: 100 nM and 1000 nM (sheet 'Samples'), n = 1
# [17] = tested on: FLT4; details: read-out: apparent Kd; compound concentrations:100 nM and 1000 nM (sheet 'Samples'); n = 1
# [18] = tested on: MAP3K11; details: read-out: apparent Kd; compound concentrations:100 nM and 1000 nM (sheet 'Samples'); n = 1
# [19] = tested on: PRKCA; details: read-out: apparent Kd; compound concentrations:100 nM and 1000 nM (sheet 'Samples'); n = 1
# [20] = tested on: PRKCB; details: read-out: apparent Kd; compound concentrations:100 nM and 1000 nM (sheet 'Samples'); n = 1
# [21] = tested on: RET; details: read-out: apparent Kd; compound concentrations:100 nM and 1000 nM (sheet 'Samples'); n = 1
# [22] = tested on: STRADA; details: read-out: apparent Kd; compound concentrations:100 nM and 1000 nM (sheet 'Samples'); n = 1
# [23] = tested on: FGFR1; details: read-out: apparent Kd; compound concentrations:100 nM and 1000 nM (sheet 'Samples'); n = 1
# [24] = tested on: PIK3C2A; details: read-out: apparent Kd, n = 1
# [25] = tested on: RIPK3; details: read-out: apparent Kd; compound concentrations: 100 nM and 1000 nM (sheet 'Samples'), CATDS: 0.17836354308348701; n = 1
# [26] = tested on: STK26; details: read-out: apparent Kd; compound concentrations: 100 nM and 1000 nM (sheet 'Samples'), CATDS: 0.187537130117577; n = 1
# [27] = tested on: MAP2K5; details: read-out: apparent Kd; compound concentrations:100 nM and 1000 nM (sheet 'Samples'); n = 1
# [28] = tested on: SIK2; details: read-out: apparent Kd; compound concentrations:100 nM and 1000 nM (sheet 'Samples'); n = 1
# [29] = tested on: SIK3; details: read-out: apparent Kd; compound concentrations:100 nM and 1000 nM (sheet 'Samples'); n = 1
# [30] = tested on: ZAK; details: read-out: apparent Kd; compound concentrations:100 nM and 1000 nM (sheet 'Samples'); n = 1
# [31] = tested on: MAP3K1; details: read-out: apparent Kd; compound concentrations: 100 nM and 1000 nM (sheet 'Samples'), CATDS: 0.23263789115969999; n = 1
# [32] = tested on: PDGFRB; details: read-out: apparent Kd; compound concentrations: 100 nM and 1000 nM (sheet 'Samples'), CATDS: 0.24481499220571501; n = 1
# [33] = tested on: NQO1; details: read-out: apparent Kd; compound concentrations: 100 nM and 1000 nM (sheet 'Samples'), CATDS: 0.42980166948746801; n = 1
# [34] = tested on: GARS; details: read-out: apparent Kd; compound concentrations: 100 nM and 1000 nM (sheet 'Samples'), CATDS: 0.112943260502492; n = 1
# [35] = tested on: MAP3K6; details: read-out: apparent Kd; compound concentrations: 100 nM and 1000 nM (sheet 'Samples'), CATDS: 0.103040219928506; n = 1
# [36] = tested on: MTOR; details: read-out: apparent Kd; compound concentrations: 100 nM and 1000 nM (sheet 'Samples'), CATDS: 0.20477857042049299; n = 1
# [37] = tested on: PIK3CA; details: read-out: apparent Kd; compound concentrations: 100 nM and 1000 nM (sheet 'Samples'), CATDS: 0.41958784794042803; n = 1
# [38] = tested on: PRKDC; details: read-out: apparent Kd; compound concentrations: 100 nM and 1000 nM (sheet 'Samples'), CATDS: 0.14221616768717599; n = 1
# [39] = tested on: RAB14; details: read-out: apparent Kd; compound concentrations: 100 nM and 1000 nM (sheet 'Samples'), CATDS: 0.14270902117051201; n = 1
# [40] = compound concentrations: 100 nM and 1000 nM (sheet 'Samples'), CATDS: 1
# [41] = compound concentrations:100 nM and 1000 nM (sheet 'Samples')
structure (smiles),measurement,setting,value
C#Cc1cccc(Nc2ncnc3cc(OCCOC)c(OCCOC)cc23)c1.Cl [GW459135A],potency estimated from few doses,"[1]; compound concentrations: 100 nM and 1000 nM (sheet 'Samples'), CATDS: 0.61346853975848203",949 nM
same,potency estimated from few doses,[2],2060 nM
Cl.Cn1cc(C2=C(c3ccc(N)cc3)C(=O)NC2=O)c2ccccc21 [RO0317373-001],potency estimated from few doses,[3]; [40],866 nM
CC(C)c1ccc(Nc2nccc(-c3cnn4ncccc34)n2)cc1 [GW805758X],potency estimated from few doses,[4]; [41],1170 nM
same,potency estimated from few doses,[3]; [41],888 nM
same,potency estimated from few doses,[5],1460 nM
same,potency estimated from few doses,[6],2020 nM
same,potency estimated from few doses,[7],1700 nM
same,potency estimated from few doses,[8],2000 nM
CCC(=O)c1c(-c2ccccc2)c2cc(Cl)ccc2c(=O)n1Cc1cc(S(C)(=O)=O)n(CC(N)=O)n1 [TPKI-105],potency estimated from few doses,[9],2180 nM
same,potency estimated from few doses,[10],1090 nM
same,potency estimated from few doses,[11],2010 nM
same,potency estimated from few doses,[12],90.1 nM
same,potency estimated from few doses,[13],543 nM
same,potency estimated from few doses,[14],235 nM
COc1cc(N2CCN(C(C)C)CC2)ccc1Nc1nc(Nc2cccc3ncccc23)c2cc[nH]c2n1 [GSK1511931A],potency estimated from few doses,"[1]; compound concentrations: 100 nM and 1000 nM (sheet 'Samples'), CATDS: 0.87402661457119502",83.9 nM
same,potency estimated from few doses,[15]; CATDS: 0.35015598460163,1080 nM
c1ccc(Nc2ncc(-c3ccccc3)o2)cc1 [GW549390X],potency estimated from few doses,"[4]; compound concentrations: 100 nM and 1000 nM (sheet 'Samples'), CATDS: 0.74599434863178504",273 nM
same,potency estimated from few doses,[16]; CATDS: 0.37600950025420299,1330 nM
CN(C)C/C=C/C(=O)Nc1ccc(C(=O)Nc2cccc(Nc3ncc(Cl)c(-c4c[nH]c5ccccc45)n3)c2)cc1 [THZ1],potency estimated from few doses,[4]; [41],1310 nM
same,potency estimated from few doses,[17],904 nM
same,potency estimated from few doses,[18],743 nM
same,potency estimated from few doses,[19],191 nM
same,potency estimated from few doses,[20],727 nM
same,potency estimated from few doses,[21],921 nM
same,potency estimated from few doses,[22],2370 nM
COc1cc(OC)cc(-c2cc3cnc(N)nc3nc2NC(=O)NC(C)(C)C)c1 [PFE-PKIS_3],potency estimated from few doses,[23],85.8 nM
same,potency estimated from few doses,[17],1380 nM
same,potency estimated from few doses,[24]; [41],2380 nM
Cc1ccc2c(c1)/C(=N/Nc1ccc(S(N)(=O)=O)cc1)C(=O)N2 [GW275944X],potency estimated from few doses,"[4]; compound concentrations: 100 nM and 1000 nM (sheet 'Samples'), CATDS: 0.260396984763757",809 nM
same,potency estimated from few doses,[25],1700 nM
same,potency estimated from few doses,[26],1520 nM
same,potency estimated from few doses,[15]; CATDS: 0.15958246539429699,2270 nM
same,potency estimated from few doses,[16]; CATDS: 0.25287309010543901,851 nM
CNS(=O)(=O)c1ccc(N(C)C)c(Nc2ncnc3cc(OC)c(OC)cc23)c1 [GSK114],potency estimated from few doses,[1]; [41],28.1 nM
same,potency estimated from few doses,[27],12.7 nM
same,potency estimated from few doses,[28],639 nM
same,potency estimated from few doses,[29],1350 nM
same,potency estimated from few doses,[30],646 nM
CCS(=O)(=O)c1ccc(OC)c(Nc2ncc(-c3cccc(OC)c3)o2)c1 [GW580509X],potency estimated from few doses,[4]; [41],1130 nM
CC(C)c1ccc2c(c1)NC(=O)/C2=N/Nc1ccc(S(N)(=O)=O)cc1 [GW300653X],potency estimated from few doses,[4]; [40],716 nM
O=C(Nc1n[nH]c2nc(-c3ccco3)c(Br)cc12)c1ccc(CN2CCCC2)cc1.O=C(O)[C@H](O)[C@@H](O)C(=O)O [SB-742352-AC],potency estimated from few doses,"[4]; compound concentrations: 100 nM and 1000 nM (sheet 'Samples'), CATDS: 0.23628807978612301",1550 nM
same,potency estimated from few doses,[31],1600 nM
same,potency estimated from few doses,[32],1430 nM
same,potency estimated from few doses,[16]; CATDS: 0.29545284543589501,1010 nM
C#Cc1cccc(Nc2ncnc3ccc(OCCCCNCCS(C)(=O)=O)cc23)c1 [GW680191X],potency estimated from few doses,"[1]; compound concentrations: 100 nM and 1000 nM (sheet 'Samples'), CATDS: 0.59760522623710299",804 nM
same,potency estimated from few doses,[33],1580 nM
Nc1ncnc2c1ncn2-c1cccc2ccccc12 [SKF-97184],potency estimated from few doses,[34],1670 nM
same,potency estimated from few doses,[35],2270 nM
same,potency estimated from few doses,[36],419 nM
same,potency estimated from few doses,"[24]; compound concentrations: 100 nM and 1000 nM (sheet 'Samples'), CATDS: 0.109461657335159",1840 nM
same,potency estimated from few doses,[37],132 nM
same,potency estimated from few doses,[38],896 nM
same,potency estimated from few doses,[39],889 nM

# Source: article PMC11062922 (Nature Chemical Biology, 2023)
